Test results: PubChem BioAssay AID485367 (National Center for Advancing Translational Sciences (NCATS), 2010)
In all, about 330,000 compounds went through this assay and about 560 (0.17%) were called active. Inconclusive results (about 1%) are left out. The list comes from a sample in which actives are over-represented; it also holds similar structures and randomly drawn compounds. Values without a mark were called inactive. Calls follow the shape of the dose curve; as a rule, active = well fitted inhibition curve with a large enough effect; inconclusive = small, poorly fitted or top-dose-only effect, or effect the other way; inactive = flat fitted curve, though single readings scatter.

molecular target: ATP-dependent 6-phosphofructokinase (Trypanosoma brucei brucei) (UniProt O15648); assay: qHTS Assay to Find Inhibitors of T. brucei phosphofructokinase; also: nearly all actives have a fitted effect of over 60% in size;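 as to activity, negative = inhibition: 0% = uninhibited 1x PFK enzyme wells and -100% = no-enzyme wells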; conditions: T. brucei PFK, ADP-Glo luminescence; series mostly up to 57.5 µM; activity, negative = inhibition: at the top concentration
Sequence (O15648 whole entry, looked up): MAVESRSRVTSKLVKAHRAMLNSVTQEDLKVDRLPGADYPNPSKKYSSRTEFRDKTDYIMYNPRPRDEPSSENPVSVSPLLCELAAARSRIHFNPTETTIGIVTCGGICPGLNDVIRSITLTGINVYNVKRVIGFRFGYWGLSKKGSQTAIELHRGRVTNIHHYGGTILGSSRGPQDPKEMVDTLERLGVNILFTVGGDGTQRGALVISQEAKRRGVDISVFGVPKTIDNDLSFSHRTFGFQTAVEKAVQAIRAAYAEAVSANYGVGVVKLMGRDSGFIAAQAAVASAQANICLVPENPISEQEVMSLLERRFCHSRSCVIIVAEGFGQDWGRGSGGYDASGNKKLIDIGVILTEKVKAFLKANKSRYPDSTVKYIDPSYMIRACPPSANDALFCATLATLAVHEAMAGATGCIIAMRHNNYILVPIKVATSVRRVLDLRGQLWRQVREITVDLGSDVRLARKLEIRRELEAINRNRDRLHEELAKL
Procedure, shortened: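 ADP-Glo luminescence quantified ADP after 45 min at room temperature, with 1.25 nM T. brucei PFK, 0.1 mM ATP and 0.5 mM fructose-6-phosphate in pH 8.0 TEA buffer. qHTS titrations up to 57 µM; curves classified by quality.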
Potency is read from the fitted curve at half-maximal effect.

Structure (SMILES) | activity, negative = inhibition | Potency
O=C(Nc1ccc(Cl)c(Cl)c1)N1CC=C(c2ccccc2)CC1 | -23.1% | –
Cc1ccc(C(C[N+](=O)[O-])c2c(C)cc3ccccn23)cc1 (stereo unspecified) | -0.525% | –
COc1ccc(C(=O)OCC(=O)Nc2ccc3[nH]c(=O)[nH]c3c2)c(OC)c1OC | – | 21.3 µM (active)
FC(F)(F)C1CCCN(c2nsc3ccccc23)C1 (stereo unspecified) | – | 6.75 µM (active)
O=C(NC1CCCCC1)c1ccc(CNc2c(N3CCOCC3)c(=O)c2=O)cc1 | 2.59% | –
CCCCc1nnc(NC(=O)CS(=O)(=O)Cc2ccccc2)s1 | 4.44% | –
COc1cc(N2C(=O)CSC2=S)cc(OC)c1OC | -8.25% | –
Cc1cc(NS(=O)(=O)c2ccc(NC(=O)C(C)Oc3cccc(C)c3C)cc2)nc(C)n1 (stereo unspecified) | -5.56% | –
Cc1[nH][nH]c(=O)c1C(c1ccc2c(c1)OCO2)c1c(C)[nH][nH]c1=O | – | 23.9 µM (active)
O=C(COC(=O)c1cc(=O)[nH]c2ccccc12)NCc1cccc(Cl)c1 | -11.9% | –
CCOc1ccc(Oc2nc(C)cc(OC)n2)nn1 | -6.66% | –
O=C(COC(=O)c1cc[n+]([O-])cc1)Nc1ccc(Cl)c(C(F)(F)F)c1 | -23.6% | –
Cn1c(=O)c([N+](=O)[O-])c(Oc2ccccc2)c2ccccc21 | 4.66% | –
COc1cc(C2C(N3C(=O)c4ccccc4C3=O)C(=O)N2c2ccc(C)c(C)c2)cc(OC)c1OC (stereo unspecified) | -1.29% | –
O=C1CCN(Cc2ccccc2)CCN1[C@H](CSc1ccccc1)c1ccccc1 | 0.129% | –
Cc1cc(NC(=O)COC(=O)/C=C/c2ccc(C)o2)no1 | 8.73% | –
C=CCOc1ccc(/C=C/C(=O)OCC(=O)NC2CCCCCC2)cc1 | 1.83% | –
COc1ccccc1NS(=O)(=O)N(C)C | 0.142% | –
CCOc1ccc(C(c2c(C)[nH][nH]c2=O)c2c(C)[nH][nH]c2=O)cc1OCC | -5.84% | –
Cc1cc([N+](=O)[O-])nn1Cc1ccc(F)cc1 | -3.17% | –
COc1cc(S(=O)(=O)N2CCOCC2)ccc1NC(=O)COc1ccc(N(C)S(=O)(=O)c2ccc(C)cc2)cc1 | 4.44% | –
